Data taken from PubChem BioAssay AID624297 (National Center for Advancing Translational Sciences (NCATS), 2012).
Several values for one entry are separate records, joined by “and”; a condition that tells them apart may be missing. Identical values can stand only once. In all, about 340,000 compounds went through this assay and about 6,200 (1.8%) were called active. Inconclusive results (about 10%) are left out. The call rests on the fitted dose curve; in most records, active means well fitted activation curve with a large enough effect; inconclusive means small, poorly fitted or top-dose-only effect; inactive means no such curve, though single readings can be large or run the other way. What follows is part of a selection rich in actives, with near analogues and random picks from the rest.

Test: A quantitative high throughput screen for small molecules that induce DNA re-replication in SW480 colon adenocarcinoma cells. Further: nearly all actives have a fitted effect of over 55% in size. On re-replication activation: % of control where 0% means no effect.
Conditions: Hoechst DNA content imaging, 48 h; series mostly up to 46.1 µM; re-replication activation: at the top concentration
Procedure, shortened: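 Image-based DNA-content assay: after two days of treatment, nuclei were labelled with the DNA dye Hoechst and imaged, and hits were compounds raising the count of nuclei showing high fluorescence intensity.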
Potency means the concentration at half of the fitted maximal effect.

re-replication activation, inactive:
CC(C)(C)NS(=O)(=O)NC(=O)C1=C(N2CCCC2)COC1=O -8.73%, Cc1cc(Oc2ccc(Cl)cc2)nc(SCC(=O)c2ccccc2)n1 12.8%, COc1ccc(CNC2CCCCC2)cc1 -14.2%, Cn1nnnc1SCC(=O)Nc1cccc(S(=O)(=O)N2CCCCC2)c1 -3.5%, CC1CCCCC1NCC(=O)Nc1ccccc1C(=O)Nc1ccccc1 (stereo not given) -3.41%, CCCN1C2CCCC1CC(NC(=O)NC13CC4CC(CC(C4)C1)C3)C2 (stereo not given) -6.15%, CN(CC(=O)NCCc1ccc(S(N)(=O)=O)cc1)CC(=O)Nc1ccc(Cl)cc1 -4.05%, CCC(=O)/C(=C(/O)c1ccccc1)c1nc2ccccc2[nH]1 2.37%, Cc1ccc(COC(=O)CN2C(=O)NC3(CCCC3)C2=O)cc1 -6.36%, COC(=O)c1ccc(CSc2nc3ccccc3c(=O)n2-c2cccc(OC)c2)o1 -0.0715%, COc1cc(OC)cc(-c2c(C#Cc3ccsc3)c3cc(-c4ccc(SC)cc4)ccc3n2C)c1 12%, O=[N+]([O-])c1ccc(C=NN=Cc2ccc([N+](=O)[O-])cc2)cc1 17.9%, CC1(C)CC(=O)C=C(Nc2ccccc2)C1 -23.6%, COc1cccc2oc(CCc3ccccc3)cc(=O)c12 -9.95%, CC(=O)C[C@H](O)CC(=O)[C@@H]1OC(=O)[C@@H](C)C/C=C\Cc2ccccc21 -6.79%, CCOc1ccc2nc(NC(=O)CSc3nc4c(c(=O)n(C)c(=O)n4C)n3CC)sc2c1 -4.89%, O=C(Nc1cccc(S(=O)(=O)N2CCCCC2)c1)c1cncc(Br)c1 -0.964%, CC1CCN(C2=NC(=O)/C(=C/c3ccc(O)cc3)S2)CC1 -2.45%, CC1(C)C[C@H]2C3=CCC4[C@@]5(C)CC[C@H](O)[C@](C)(CO)C5CC[C@@]4(C)[C@]3(C)C[C@@H](O)[C@@]2(CO)[C@@H](O)[C@@H]1O (stereo not given in full) 6.13%, O=C(c1cccs1)N1CCCC(c2nc(-c3ccc(F)cc3)no2)C1 (stereo not given) -0.305%, CSc1ncccc1C(=O)Nc1cccc(S(=O)(=O)N2CCOCC2)c1 -8.98%, O=C(CSc1ncn[nH]1)Nc1ccc(Br)cc1Br 0.649%, Cc1ccc(C(=O)NCC(c2cccs2)N(C)C)cc1S(=O)(=O)N1CCOCC1 (stereo not given) 2.33%, COc1ccc(C(=O)Nc2cccc(/C=C(/CCC(=O)O)c3nc4ccccc4s3)c2)cc1 -7.51%, c1ccc(CNc2ncnc3[nH]ncc23)cc1 4.58%, O=C(Cc1ccc(NC(=O)C2CCCN(C(=O)C3CCCCC3)C2)cc1)Nc1cccc(C(=O)N2CCCCC2)c1 (stereo not given) 5.52% [at 9.22 µM], CC(C)Sc1nc(N)nc2c1ncn2C1OC(CO)C(O)C1O (stereo not given) -2.18%, CCC(=O)c1ccc(OCC(=O)Nc2ccc3nc(C)sc3c2)cc1 -12.9%, O=C1c2ccccc2[C@@H]2C[C@@H](O)[C@H](Nc3ccccc3Cl)CCN12 7.29%, Cc1cc(Cl)nc(NC(=O)Nc2cccc(Cl)c2)n1 -7.59%, CCCn1nc(NS(=O)(=O)c2ccccc2)c2cc3cc(C)ccc3nc21 -277%, O=C(O)C(CCc1ccccn1)c1ccccc1 (stereo not given) -10%, Cc1cccc(CSc2nnc(NC(=O)CSc3nnc(C)s3)s2)c1 4.63%, CC(C(=O)NC1CCCC1)N(c1ccc(Oc2ccccc2)cc1)S(C)(=O)=O (stereo not given) 11.2%, COc1cc(/C=C2\Oc3ccc(C#Cc4ccc(O)cc4)cc3C2=O)cc(OC)c1 -3.34%, CC(C(=O)N1CCc2ccccc21)N(C)CC(=O)Nc1ccc(F)cc1 (stereo not given) 24%, COC(=O)C1=C(C)NC(=O)CC1c1ccccc1OC (stereo not given) 1.66%, O=C(CN1C(=O)NC2(CCOc3ccccc32)C1=O)Nc1cccc([N+](=O)[O-])c1 (stereo not given) -3.66%, O=[N+]([O-])c1cc2ccccc2nc1-c1ccccc1 -4.95%, Cc1ccc(S(=O)(=O)N2CCCCC2)cc1NC(=O)CCNC(=O)c1ccccc1 17%, Cc1ccc(S(=O)(=O)c2cc3c(=O)n4cccc(C)c4nc3n(CCc3ccccc3)c2=N)cc1C 0.0757%, O=C(Cc1ccc(Br)cc1)N1CCN(c2ccccn2)CC1 0.92%, Cc1[nH]n(-c2ccc([N+](=O)[O-])cc2)c(=O)c1C=NCCN1CCN(C(=O)c2ccccc2F)CC1 -4.88%, Cc1ccc(S(=O)(=O)N2CCN(C(=O)Cn3c(=O)cnc4ccccc43)CC2)c(C)c1 -2.69%, CCCN=C1N(C)C[C@@H]2[C@@H]3C(=O)N(Cc4ccccc4)C(=O)[C@@H]3[C@](C)(C(=O)OC)N12 0.326%, CCOc1cccc(/C=N/N2C(=O)CSC2=S)c1O -0.569%, COc1cc(C(=O)OCC(=O)NC23CC4CC(CC(C4)C2)C3)cc(OC)c1OC -125%, CC(NC(=O)c1ccccc1F)c1cccc2ccccc12 (stereo not given) -6.5%, O=C(COc1ccccc1F)NNC(=O)c1cc(Br)ccc1Cl 6.76%, CN1CCN(CCCNC(=O)c2ccc(/C=C3\Oc4ccccc4N(Cc4ccc(Cl)cc4)C3=O)cc2)CC1 6.87%, CCn1c(=S)[nH]c2cc(S(=O)(=O)N3CCOCC3)ccc21 -6.64%, C=CC[C@H](CC(=O)NCCO)C(=O)N[C@@H](COC(=O)[C@@H](CC=C)Cc1ccc(F)cc1)Cc1c[nH]c2ccccc12 -8.11%, Cc1ccc(-c2csc(C(C#N)=C(O)CN3CCN(C(=O)c4ccco4)CC3)n2)cc1 6.14%, NC1=NOC(=O)C1C1CCCCC1 (stereo not given) 0.706%, CN(CCc1ccccc1)C(=O)c1cccc(NC(=O)Cc2cccc(NC(=O)C3CCCN(C(=O)C4CCC4)C3)c2)c1 (stereo not given) -30.2%, Cc1cc(C)c([N+](=O)[O-])cc1-c1ccc(/C=N/NC(=O)c2nonc2N)o1 -0.463%, COc1ccc(C(CNC(=O)c2cccc(S(=O)(=O)Nc3ccc(Br)cc3)c2)N(C)C)cc1 (stereo not given) 6.62%, O=C(Nc1ccccn1)C1CCN(S(=O)(=O)c2ccccc2)CC1 -5.61%, CCOc1cc(NC(=O)c2ccccc2C(=O)O)c(OCC)cc1NC(=O)c1ccccc1F 6.97%, CCCN1C2CCCC1CC(NC(=O)c1cccc(OC)c1)C2 (stereo not given) -3.5%, O=C(COC(=O)/C=C/c1ccc(Br)o1)Nc1cccc(S(=O)(=O)N2CCOCC2)c1 -3.84%, COC(=O)[C@]1(CC(C)C)N[C@H](c2ccc(SC3CCCCC3)cc2)[C@@H]2C(=O)N(C)C(=O)[C@@H]21 -11.8%, CN(c1ccccc1)S(=O)(=O)c1ccc(Cl)c(C(=O)OCC(=O)NCc2ccco2)c1 -20.4%, CC(NC(=O)COC(=O)CCC(=O)c1ccc(Cl)cc1)c1ccccc1 (stereo not given) -6.09%, CC1CN(C(=O)c2ccc([N+](=O)[O-])s2)CC(C)O1 (stereo not given) -11.6%, Cc1cc(C)nc(N/N=C/c2c(C)oc3ccccc23)n1 4.88%, CCN(C[C@H]1N[C@@](Cc2ccccc2)(C(=O)OC)[C@H]2C(=O)N(Cc3ccccc3)C(=O)[C@@H]12)C(=O)c1ccc(C)cc1 6.19%, Cc1cc(C(=O)OCC(=O)N2C(C)CCCC2C)c2ccccc2n1 (stereo not given) 17%, Cc1sc2nc(SCCO)n(-c3ccccc3)c(=O)c2c1C -5.37%, COc1cc(Cl)c(C)cc1NC(=O)CSc1nnc(CN2CCCC2)o1 0%, CCOC(=O)C1=C(CN2CCCCCC2)NC(=O)NC1c1cccc([N+](=O)[O-])c1 (stereo not given) -5.96%, Cc1ccc(CN(C)CC(=O)Nc2cccc([N+](=O)[O-])c2)o1 3.11%, O=C(COC(=O)c1ccc(O)cc1O)c1ccc2c(c1)OCCO2 -1.61%, CCOC(=O)CCC(NC(=O)c1ccc(CNc2nc3cc(C(F)(F)F)ccc3nc2C(=O)OCC)cc1)C(=O)OCC (stereo not given) 0.999%, Cn1c(NC(=O)c2ccccc2)nc2ccccc21 -10.1%

Potency, active:
Oc1ccc(Br)cc1/C=N/Nc1ccccn1 9.2 µM, CCn1nc(NC(=O)c2ccco2)c2cc3ccc(C)cc3nc21 9.2 µM, CCOC(=O)c1c(S(=O)(=O)Nc2cccc(Cl)c2)c(C)n(C)c1C 8.2 µM, CCOc1ccc(-c2cc(C(=O)N/N=C/c3ccc(O)cc3)c3ccccc3n2)cc1 18.4 µM, CCC(C)N1C(=O)S/C(=C/c2ccc(Sc3nc4ccccc4[nH]3)o2)C1=O (stereo not given) 18.4 µM, O=C1/C(=C\c2ccc(O)cc2)CCC1CNc1ccc(Cl)cc1 (stereo not given) 16.4 µM, Fc1ccc(N2N=C(c3cccs3)CC2c2ccco2)c(F)c1 (stereo not given) 23.1 µM, CC(=O)Nc1ccc(Nc2c3ccccc3nc3ccccc23)cc1 18.4 µM, O=C(COC(=O)c1c2c(nc3ccccc13)/C(=C\c1cccs1)CCC2)Nc1ccccc1Cl 14.6 µM and 13 µM, NC(=O)c1ccc(NC(=O)COC(=O)c2c3c(nc4ccccc24)/C(=C\c2ccc4c(c2)OCO4)CCC3)cc1 7.31 µM, CCc1ccc2c(c1)C1(NN=C(c3ccccc3)S1)C(=O)N2 (stereo not given) 10.3 µM, CCOC(=O)CC(=O)CSc1nc(-c2ccccc2)cc(-c2ccc(Cl)cc2)c1C#N 20.6 µM, O=C(CC(O)(C(F)(F)F)C(F)(F)F)Nc1ccc(Cl)c(Cl)c1 14.6 µM, c1ccc(C(=NNc2nc3ccccc3s2)c2ccccn2)cc1 0.259 µM, COc1ccc(-c2cc(-c3ccc(N)cc3)nc(N)c2C#N)cc1OC 23.1 µM, O=C(/C(=C/c1cccc(Cl)c1)c1nc2ccccc2[nH]1)c1ccccc1 18.4 µM, Cc1ccc(NC(=O)C2CCC(C(C)(C)C)CC2)cc1S(=O)(=O)N1CCOCC1 (stereo not given) 14.6 µM, Cc1ccc(C(=O)Nc2ccn(C)n2)cc1 18.4 µM, COc1ccc(OC)c2[nH]c(=O)c(CCNC(=O)C(=O)c3c[nH]c4ccccc34)cc12 20.6 µM, O=c1cc(-c2ccccc2)[nH]c2cc(F)ccc12 0.92 µM
